Measured values taken from PubChem BioAssay.
Active and inactive are the calls of the source.

Assays:
[1] = target: Albumin (Bos taurus) (UniProt P02769); assay: bovine serum albumin binders on microarray, profiling panel, artefact control for SMM control protein annotation, biochemical, small-molecule microarray, Alexa647 label, 635/667 nm fluorescence (AID 1118); conditions: BSA-A647 binding, fluorescence 635 nm, higher = more signal;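 note: score merges 667 nm emission intensity and signal-to-noise per printed compound spot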
Chain of Albumin (Bos taurus) (P02769 whole entry, looked up): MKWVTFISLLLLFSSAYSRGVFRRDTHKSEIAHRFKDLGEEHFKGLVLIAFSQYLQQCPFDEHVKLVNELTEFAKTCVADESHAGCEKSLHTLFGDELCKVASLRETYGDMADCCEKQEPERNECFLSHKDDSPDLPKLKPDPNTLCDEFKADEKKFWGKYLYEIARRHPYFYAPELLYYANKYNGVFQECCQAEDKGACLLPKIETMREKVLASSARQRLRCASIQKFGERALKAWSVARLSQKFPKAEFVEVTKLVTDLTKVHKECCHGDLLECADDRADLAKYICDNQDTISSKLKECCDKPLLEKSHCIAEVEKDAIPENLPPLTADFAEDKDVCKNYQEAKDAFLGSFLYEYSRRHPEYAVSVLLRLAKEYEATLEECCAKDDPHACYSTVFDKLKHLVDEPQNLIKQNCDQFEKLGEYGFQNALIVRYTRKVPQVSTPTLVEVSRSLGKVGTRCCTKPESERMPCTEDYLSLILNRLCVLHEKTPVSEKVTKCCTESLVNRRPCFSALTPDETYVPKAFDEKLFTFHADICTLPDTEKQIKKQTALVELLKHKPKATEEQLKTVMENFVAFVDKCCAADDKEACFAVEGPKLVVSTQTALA

[2] = small-molecule microarray binders of probe aXIP, primary screen, biochemical, NeuroSMM set, 635/667 nm fluorescence (AID 1119); conditions: higher = more signal, called active from +8 up or from −8 down;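 note: probe is the protein aXip251-270 applied at 1 µg/mL to compound-printed slides; binding of probe to printed compounds measured as 667 nm fluorescence plus signal to noise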
[3] = small-molecule binders of probe aNOTCH3, primary screen, biochemical, small-molecule microarray, 635/667 nm fluorescence (AID 1120); conditions: higher = more signal;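 note: probe is a biotin-tagged antibody raised against NOTCH3 rather than NOTCH3 protein; score merges spot fluorescence near 667 nm with spot signal to noise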
[4] = small-molecule binders of probe aNOTCH2, primary screen, biochemical, small-molecule microarray, 635/667 nm fluorescence (AID 1121); conditions: higher = more signal;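 note: score merges feature fluorescence read at 667 nm with its signal to noise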
[5] = target: Carbonic anhydrase 2 (Homo sapiens) (UniProt P00918); assay: CAII small-molecule binders, profiling panel, biochemical, small-molecule microarray, Alexa647-labelled CAII (AID 1122); conditions: CAII-A647 binding fluorescence, higher = more signal
[6] = COS7 lysate on small-molecule microarray, probe aHis, 635 nm (AID 1123); conditions: COS7 cell lysate, fluorescence, higher = more signal;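 note: z-score combines 667nm fluorescence intensity with signal-to-noise per printed compound spot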
[7] = compound binding in COS7 lysate, probe aLAP1, primary screen, cell lysate, small-molecule microarray (AID 1124); conditions: probe aLAP1, fluorescence, higher = more signal;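 note: lysate comes from COS7 cells expressing LAP1 and is applied at 0.3 µg/mL; score merges spot fluorescence near 667 nm with signal-to-noise over triplicate slides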
[8] = tested on: Sam68 (KHDRBS1); assay: Sam68 small-molecule binders, primary screen, biochemical, small-molecule microarray, 635 nm fluorescence (AID 1125); conditions: small-molecule microarray binding, higher = more signal;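 note: score merges 667 nm channel intensity with signal to noise over triplicate slides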
[9] = tested on: Chordin-like protein 2 (CHRDL2); assay: CHRDL2 small-molecule binders, primary screen, biochemical, small-molecule microarray, 635 nm fluorescence (AID 1126); conditions: small-molecule microarray binding, fluorescence 635 nm; higher = more signal;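 note: printed compound slides probed with Chrdl2 protein at 4 µg/mL for 1 h at 4 C; score merges 667 nm emission intensity with signal to noise over three replicate slides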
[10] = target: Concanavalin-A (Canavalia ensiformis) (UniProt P02866); assay: ConA small-molecule binders, primary screen, artefact control for SMM control protein annotation, biochemical, small-molecule microarray, Alexa647 label, 635 nm (AID 1127); conditions: ConA-A647 binding fluorescence, higher = more signal;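 note: z combines 667 nm emission intensity with signal-to-noise across three replicate slides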
Chain of Concanavalin-A (Canavalia ensiformis) (P02866 whole entry, looked up): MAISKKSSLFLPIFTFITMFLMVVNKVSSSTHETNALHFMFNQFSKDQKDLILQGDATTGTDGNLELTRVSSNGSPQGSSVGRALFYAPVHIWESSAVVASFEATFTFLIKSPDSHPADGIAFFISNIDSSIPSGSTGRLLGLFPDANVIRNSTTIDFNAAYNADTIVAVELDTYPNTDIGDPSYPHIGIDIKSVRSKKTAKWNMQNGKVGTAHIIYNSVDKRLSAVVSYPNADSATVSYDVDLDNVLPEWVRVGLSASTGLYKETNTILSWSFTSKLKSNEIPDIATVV

Structure (SMILES) | composite z-score [1] | composite Z-score [2] | composite z-score [3] | composite z-score [4] | composite z-score [5] | composite z-score [6] | composite z-score [7] | composite z-score [8] | composite z-score [9] | composite z-score [10]
CCc1cccc(NC(=O)O[C@H]2[C@H](OC(=O)Nc3ccc4c(c3)OCO4)[C@@H](OC(=O)Nc3ccc4c(c3)OCO4)[C@@H](OC)O[C@@H]2CO)c1 | 0.539 | 0.108 (inactive) | 0.42 | -0.0714 | 0.645 | 2.42 | 0.665 | 1.29 | 0.463 | 0.638
Cn1cccc1C(O)C1C=CC2C(=O)NC(=O)C2N1Nc1ccccn1 (stereo not given) | 0.809 | 0.0019 (inactive) | -0.0166 | -0.171 | 0.914 | -0.318 | 0.503 | -1.45 | 0.148 | -0.0954
O=C1[C@H]2[C@H]3[C@H](O)[C@H](O)CC(=NOC[C@@H](O)COCc4ccco4)[C@H]3CC[C@H]2C(=O)N1c1cccc(Oc2ccccc2)c1 | 0.355 | -0.705 (inactive) | -0.304 | -0.133 | 0.364 | -0.607 | 0.137 | -0.572 | -0.573 | -0.785
COCCOC(=O)N1C(=O)[C@@]2(c3cc(C#Cc4ccc(OC)cc4)ccc31)[C@H](C(=O)N1CCN(c3ncccn3)CC1)[C@H]1C(=O)O[C@H](c3ccccc3)[C@H](c3ccccc3)N1[C@@H]2c1ccc(OCCO)cc1 | -0.447 | 0.549 (inactive) | 0.311 | 0.0966 | 0.31 | 1.1 | 0.634 | 0.556 | 0.792 | 1.08
CCOC(=O)C1=CCC(c2cc3ccccc3[nH]2)NC1 (stereo not given) | 0.653 | 0.0894 (inactive) | 0.173 | 0.069 | 0.63 | 1.7 | 0.944 | 0.689 | 0.215 | -0.668
C[C@@H](c1ccccc1)N1C(=O)[C@H]2[C@H]3[C@H](O)C=CC(=O)[C@@H]3CC[C@H]2C1=O | 0.0343 | -0.325 (inactive) | -0.0932 | -0.132 | 0.572 | -0.263 | 0.146 | 0.456 | 0.778 | 0.518
O=C1CCCC2OC12C(O)CCc1ccccc1 (stereo not given) | -0.0592 | 0.319 (inactive) | -0.0581 | -0.185 | -0.22 | -0.324 | -0.2 | 0.17 | 0.594 | 0.594
CN1C(=O)[C@@]2(CCC(=O)OC(C)(C)C)N=C(c3ccc(OCCCO)cc3)O[C@H]2c2ccccc21 | 0.498 | -0.428 (inactive) | -0.0694 | -0.165 | 0.337 | 2.38 | 0.176 | 1.27 | 0.0811 | 1.09
CC(C)NC(=O)[C@@]1(C)c2ccccc2C(=O)N(Cc2cc(F)cc(C(F)(F)F)c2)[C@H]1c1ccc(CO)cc1 | 0.293 | 0.74 (inactive) | 0.191 | -0.102 | 0.645 | 1.03 | 0.433 | 1.23 | 0.153 | 0.674
O=C(CS)NCCCCCNC(=O)[C@@H]1C[C@@H]2C(=O)N[C@@H](Cc3ccccc3)C(=O)N2[C@@H]1c1ccc(O)cc1 | -0.814 | 0.346 (inactive) | -0.0647 | -0.0756 | 0.674 | 1.37 | 0.154 | 1.3 | 0.617 | 0.874
CN(C)CCCNC(=O)[C@@H]1c2ccccc2C(=O)N(Cc2ccccc2)[C@H]1c1ccc(CO)cc1 | -0.688 | 0.799 (inactive) | -0.0971 | -0.205 | 0.196 | 0.662 | 1.37 | -0.0257 | -0.623 | -0.312
C#CCCCON=C1C[C@@H](O)[C@@H](O)[C@@H]2[C@@H]3C(=O)N([C@@H](C)c4ccccc4)C(=O)[C@@H]3CC[C@H]12 | 0.161 | -0.26 (inactive) | 0.0494 | -0.0554 | -0.0339 | -0.0684 | 0.0595 | 0.513 | 0.523 | 0.282
COCCCNC(=O)[C@]1(Cc2ccccc2)N=C(c2ccc(OCCCO)cc2)O[C@@H]1c1ccccc1 | 0.998 | 0.12 (inactive) | 0.108 | 0.0745 | 0.726 | 3.09 | 0.401 | 1.31 | -0.547 | 1.02
CC(C)NC(=O)[C@@H]1c2ccccc2C(=O)N(CC23CC4CC(CC(C4)C2)C3)[C@H]1c1ccc(CO)cc1 | 0.283 | -0.178 (inactive) | 0.106 | -0.125 | 0.25 | 1.65 | 0.397 | 1.3 | 0.533 | 1.08
Cc1ccc(F)cc1S(=O)(=O)N[C@@H]1CCN(Cc2ccc(CC(C)C)cc2)C1 | 0.118 | -0.316 (inactive) | -0.249 | -0.208 | 0.013 | 0.193 | 0.172 | 0.499 | 0.266 | -1.47
CC(CCN1CCc2nc(-c3ccccc3)c(-c3ccccc3)cc2C1)=NO[C@H](C)c1cn([C@@H]2COC[C@H]2O)nn1 | 0.156 | -0.0135 (inactive) | 0.0864 | -0.117 | -0.089 | 0.507 | 0.222 | 1.31 | 0.0957 | -0.411
